Source: PubChem BioAssay (NCI)
About 79,000 compounds went through this panel and 15% of them were active in at least one assay; those are over-represented in the sample as a whole. A number with no mark means an inactive call. Activity calls are given as the source filed them. Rule as the data show it: active = growth inhibition above about 70%; inactive = the rest.

Assays:
[1] = NCI Yeast Anticancer Drug Screen. Data for the rad50 strain (AID 155);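 also: 0% = growth of vehicle-only cultures of the same strain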; conditions: S. cerevisiae rad50 strain growth inhibition; at 50.0 µM; hits give high values
Method in brief: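 DNA repair mutant yeast, compound exposure, growth read-out; inhibition is taken relative to vehicle.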

[2] = NCI Yeast Anticancer Drug Screen. Data for the mec2-1 strain (AID 157); conditions: S. cerevisiae mec2-1 strain, at 50.0 µM, hits give high values
Method in brief: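 Readout is yeast growth inhibition, normalised to vehicle-treated controls, in the mec2-1 strain exposed to compound.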

[3] = NCI Yeast Anticancer Drug Screen. Data for the sgs1 mgt1 strain (AID 161);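 also: 0% = growth of cultures given vehicle only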; conditions: S. cerevisiae sgs1 mgt1 strain, at 50.0 µM, hits give high values
Method in brief: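 Percent growth inhibition was derived by comparing compound-exposed mutant yeast with vehicle-exposed cultures. The strain carries alterations in DNA damage repair.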

[4] = NCI Yeast Anticancer Drug Screen. Data for the cln2 rad14 strain (AID 165);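 also: 0% = growth equal to vehicle treated cultures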; conditions: S. cerevisiae cln2 rad14 strain, at 50.0 µM, hits give high values
Method in brief: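 Relative to vehicle controls, growth inhibition of compound-treated cln2 rad14 yeast was recorded.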

[5] = NCI Yeast Anticancer Drug Screen. Data for the bub3 strain (AID 167); conditions: S. cerevisiae bub3 mutant strain, at 50.0 µM, hits give high values
Method in brief: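 In this screen, a yeast mutant lacking normal mitotic checkpoint function is challenged with compound. Relative growth versus vehicle gives the inhibition value.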

[6] = NCI Yeast Anticancer Drug Screen. Data for the mlh1 rad18 strain (AID 175); conditions: S. cerevisiae mlh1 rad18 strain growth inhibition; at 50.0 µM; hits give high values
Method in brief: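 Test agents were incubated with a yeast strain of defined genotype (DNA damage repair defect). Inhibition of growth was derived by comparison with vehicle-exposed cultures.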

SMILES	growth inhibition [1]	growth inhibition [2]	growth inhibition [3]	growth inhibition [4]	growth inhibition [5]	growth inhibition [6]
COC(=O)c1ccc(F)cc1	-53.9%	-25.9%	-25.5%	-1.45%	-51.6%	-46.3%
CN(C)c1ccc(/C=N/NS(=O)(=O)c2ccc(N)cc2)cc1	-4.4%	-9.95%	18.8%	-3.45%	-32.2%	-12.6%
CC(C)NS(=O)(=O)c1ccc(Cl)cc1	11.6%	1.65%	12.4%	0.4%	-1.1%	1.85%
CCc1cc2c(oc3cc(C)ccc32)c(=O)n1C	-12.4%	-7.7%	-13.8%	13.5%	-14.2%	-8.75%
CC(=O)OCC1OC(OC(C)=O)C(NC(=O)CN(Cc2ccccc2)S(C)(=O)=O)C(OC(C)=O)C1OC(C)=O (stereo unspecified)	-8.6%	13.9%	-16.1%	-1.65%	0.35%	-4.05%
O=C(Oc1ccccc1[N+](=O)[O-])Oc1ccccc1[N+](=O)[O-]	-3.45%	16.3%	19.5%	-29.4%	16.2%	-2.7%
CCN(CC)CCn1c(=O)c2c(ncn2C)n(C)c1=O	-5.55%	-22.7%	12.6%	-36.3%	11.8%	-15.6%
CCCCOC(=O)c1ccc(NC(=O)Nc2ccc(SC)cc2)cc1	-4.05%	1.8%	19.2%	-8.75%	19.8%	-13.1%
CCOC(=O)COc1ccc2c(C)cc(=O)oc2c1[N+](=O)[O-]	11.4%	-6.85%	2.1%	6.95%	6.6%	35.5%
CC(CO)CCNc1ncnc2c1ncn2CCC(=O)O (stereo unspecified)	-8.7%	6%	-29.9%	-23.5%	17.2%	-0.95%
Cc1ccc2c(c1)C(C)CC2(C)C (stereo unspecified)	1.8%	-6.55%	-4.6%	3.65%	8.95%	2.15%
O=C(CCC(=O)Oc1ccccc1)Oc1ccccc1	-15.9%	-1.1%	-31.6%	3.2%	28.3%	13.7%
Cn1c(=O)c2c(nc(C3CC3)n2C)n(C)c1=O	-1.15%	-0.6%	5.65%	-16.6%	-0.55%	12.1%
CSC1(C(=O)O)C2CCC3C2CCC31 (stereo unspecified)	12.7%	16.1%	9.95%	26.9%	51.2%	41.5%
CCC1(CCBr)C(=O)NC(=Nc2ccccc2)NC1=O (stereo unspecified)	5.6%	-5.8%	5.9%	-41.1%	9.9%	-14.3%
CC(NC(=O)OCc1ccccc1)NC(=O)OC(C)(C)C (stereo unspecified)	-47%	-63.5%	-18.9%	-13.2%	-14.6%	-26.8%
COc1cc2cnc(-c3ccncc3)c(N)c2cc1OC	-0.75%	8.4%	-11.6%	24.6%	7.8%	7.65%
CC(CC(O)CCCN(C)C)CC(C)(C)C (stereo unspecified)	46.5%	39.8%	43.4%	22.1%	24.3%	37.5%

SMILES	growth inhibition [1]	growth inhibition [2]	growth inhibition [3]	growth inhibition [4]	growth inhibition [5]	growth inhibition [6]
CCOC(=O)CNC(=O)C(=[N+]=[N-])C(=O)COc1ccc(Cl)cc1Cl	3.4%	-9%	18.1%	-18.3%	19.4%	-5.05%
Cc1ccc(SCc2ccc(Cl)cc2)nn1	4.05%	0.3%	-1.65%	-13.8%	26.8%	-5%
Cc1ccc(C(=O)Nc2ccc(S(=O)(=O)O)c3cc(S(=O)(=O)O)cc(S(=O)(=O)O)c23)cc1N	-28.1%	-7.05%	-54.5%	1.7%	-13.2%	-28.2%
S=C(Nc1ccccc1)Nc1nc(-c2ccccc2)c(N=Nc2ccccc2)s1	29.8%	-1%	4.05%	10.1%	12.9%	2%
COc1cc(-c2[nH]ncc2CCCC(=O)Nc2ccccc2[N+](=O)[O-])ccc1O	20.9%	-2.75%	-14.5%	7.8%	-2.75%	18.5%
COc1cccc2c1C(=O)c1c(OC)c(CBr)cc(OC)c1C2=O	37.6%	9.55%	15.9%	-36.6%	-7.85%	15.5%
O=S(=O)(Nc1cccc(Cl)c1)c1ccc(Cl)cc1	99.7% (active)	99.8% (active)	99.8% (active)	99.6% (active)	99.7% (active)	99.7% (active)
CCCCC(CC)/C(C)=N/NC(N)=O (stereo unspecified)	4.7%	9.55%	-5.3%	-9.1%	-1.15%	-11.5%
COc1ccc(CC#N)cc1OC	6.5%	-8.3%	-5.6%	-54.8%	-31.4%	-5.2%
C=CCC12CC(C)OC1=Nc1ccccc1NC2=O (stereo unspecified)	-0.95%	-1.85%	-18.2%	21.1%	7.2%	-9.8%
O=[N+]([O-])c1ccc2nc(Cl)cnc2c1	25.2%	31.2%	16.5%	-5.2%	3.8%	38.6%
COc1cc2c(cc1O)C1Cc3cc(O)c(OC)cc3C(C2)N1C (stereo unspecified)	-29.8%	-12.7%	-30.2%	3.1%	-25.6%	-22.1%
O=C(C[n+]1ccccc1Cl)c1ccc(I)cc1	18.2%	24.8%	53%	9.05%	19.9%	56.8%
N#C/C(=C\c1ccccc1)c1ccc(F)cc1F	33.2%	30.6%	6.15%	6.55%	6.55%	9.7%
Cc1ccc2oc(=O)c3c(O)c4cccc(OC5OC(C)C6O[C@@H](c7ccccc7)OC6C5OC5OC(C)C(O)C(O)C5O)c4c4oc(=O)c1c2c34 (stereo partly specified)	87.2% (active)	89.7% (active)	91.5% (active)	83.6% (active)	89.7% (active)	75.4% (active)
CC(O)CN1c2ccccc2Sc2ccccc21 (stereo unspecified)	-17.4%	-13.7%	-13.2%	-18.2%	-13.8%	7.55%
Cc1cc(C)c(C(=O)/C=C(\N)C(=O)c2c(C)cc(C)cc2C)c(C)c1	-7.05%	0%	2.75%	14.7%	27.1%	4.75%
O=C(c1cccc(C(=O)N(c2ccccc2)C2CCCCC2)c1)N(c1ccccc1)C1CCCCC1	-2.65%	-6.35%	-1.55%	-6.65%	-1.3%	-27.9%
